Data as given in PubChem BioAssay AID2284344 (EPA ToxCast).
Results filed as inconclusive are left out. Active and inactive are the calls of the source. How the source made its calls: active means hit-call score of the fitted dose curve at least 0.9, where 1 is the maximum; inconclusive means response in the unintended direction; inactive means score below 0.9.

Test system: frog Peroxisome Proliferator-activated Receptor-alpha (PPARa), gene 398843
Test: ATG_frPPARa_EcoTox2: Attagene TRANS-FACTORIAL EcoTox-2 HepG2 Assay for frog Peroxisome Proliferator-activated Receptor-alpha (PPARa)
Method: ATG_EcoTox2 is a cell-based, multiplexed assay created by modifying the existing Attagene TRANS-FACTORIAL system to include a panel of nuclear receptors from some or all the following species: human (Homo sapiens), african clawed frog (Xenopus laevis), rainbow trout (Oncorhynchus mykiss), japanese medaka (Oryzias latipes), and zebrafish (Danio rerio). The ECOTOX2-FACTORIAL format uses HepG2, a human liver cell line, with measurements taken at 24 hours after chemical dosing in a 24-well plate. ATG_frPPARa_EcoTox2 is one of 29 assay components calculated in the ATG_EcoTox2 assay. It is designed to make measurements of mRNA induction, a form of inducible reporter, as detected with fluorescence intensity signals by Reverse transcription polymerase chain reaction (RT-PCR) and Capillary electrophoresis technology.The assay endpoint ATG_frPPARa_EcoTox2 was analyzed in the positive analysis fitting direction relative to DMSO as the negative control and baseline of activity. Using a type of inducible reporter, measures of mRNA for gain-of-signal activity can be used to understand the reporter gene at the transcription factor-level as they relate to the gene PPARa. Furthermore, this assay endpoint can be referred to as a primary readout, because this assay has produced multiple assay endpoints where this one serves a reporter gene function. To generalize the intended target to other relatable targets, this assay endpoint is annotated to the nuclear receptor intended target family, where the subfamily is non-steroidal.
Human liver HepG2 cells are transiently transfected with multiple reporter transcription units (MRTUs) in 6-well plates using FuGene 6 reagent (Roche; 3 ml FuGene/1 mg DNA). The MRTU constructs are regulated by a cis-regulating element (promoter). Each RTU expresses a GAL4-UAS that regulates the transcription of a nearby target reporter gene sequence. A major difference between the CIS and TRANS system is that in CIS activities of endogenous TFs are measured, whereas the TRANS assay evaluates changes in activities of exogenous, chimeric NR-Gal4 proteins. […] At the end of 24 hour incubation, total RNA was isolated using TriZol reagent (Invitrogen). The isolated RNA is then reverse-transcribed using oligo(dT) primer and Mo-MLV reverse transcriptase (Invitrogen) with DNAse I (Ambion) treatment for 30 min. The one-tenth of the produced cDNA was amplified by PCR using Taq DNA polymerase (Invitrogen) and two reporter sequence-specific primers. The PCR products were fluorescently labeled by primer extension with 6-arboxyfluorescein (6-FAM) 5'-labeled reporter sequence-specific primer (2 min at 95 C, 20 s at 68 C and 10 min at 72 C) and these products were digested with 5U of HpaI (New England Biolabs) for 2h at 37 C. The fragments were purified using Qiaquick PCR columns (Qiagen), analyzed on an ABI 3130xL genetic analyzer (Applied Biosystems) with peak positions identified by using a set of X-rhodamine (ROX)-labeled MapMarker1000 molecular weight standards (BioVentures). The raw capillary electrophoresis data was processed using Attagraph software (Attagene).

Structure (SMILES)	outcome	AC50
C[C@]12C=CC(=O)C=C1CC[C@@H]1[C@@H]2C(=O)C[C@@]2(C)[C@H]1CC[C@]2(O)C(=O)CO	inactive	
Cc1ccc(C)c(OCCCC(C)(C)C(=O)O)c1		50 µM (active)
CC(C)OC(=O)C(C)(C)Oc1ccc(C(=O)c2ccc(Cl)cc2)cc1	inactive	
C=C(c1ccc(C(=O)O)cc1)c1cc2c(cc1C)C(C)(C)CCC2(C)C	inactive	
Cc1cccc(Nc2cc(Cl)nc(SCC(=O)O)n2)c1C		11.9 µM (active)
Cc1c(C)c2c(c(C)c1O)CCC(C)(COc1ccc(CC3SC(=O)NC3=O)cc1)O2 (stereo not drawn)	inactive	
CN(CCOc1ccc(CC2SC(=O)NC2=O)cc1)c1ccccn1 (stereo not drawn)		8.4 µM (active)
CC(C)(Oc1ccc(Cl)cc1)C(=O)O	inactive	
C[C@@H]1C[C@H]2[C@@H]3CCC4=CC(=O)C=C[C@]4(C)[C@@]3(F)[C@@H](O)C[C@]2(C)[C@@]1(O)C(=O)COP(=O)(O)O	inactive	
CC(C)(Oc1ccc(C2CC2(Cl)Cl)cc1)C(=O)O (stereo not drawn)		113 µM (active)
CC(c1cc2ccccc2s1)N(O)C(N)=O (stereo not drawn)	inactive	
CC(C)(Oc1ccc(CCNC(=O)c2ccc(Cl)cc2)cc1)C(=O)O		23.6 µM (active)
Cc1nc(-c2ccc(C(F)(F)F)cc2)sc1C(=O)NCc1ccc(OC(C)(C)C(=O)O)cc1		0.0823 µM (active)
